# Assays:
# Assay in all cases: thermal shift delta Tm vs DMSO control; higher = stronger stabilization (binding)
# Details in all cases: 12.5 µM; protein concentration 2 µM
# LOC_OS04G57630-cb004 = test system: LOC_OS04G57630-cb004
# Procedure, shortened: (§1)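 The melting temperature shift given here is a triplicate mean, measured against protein that received only DMSO. Melting temperatures came from Boltzmann fits of differential scanning fluorimetry data on E. coli-expressed, purified rice kinase domain constructs. Each 19.5 μl well contained 2 μM kinase, 100 mM potassium phosphate pH 7.5, 150 mM NaCl, 10% glycerol, 5 × SYPRO Orange and compound in DMSO. Plates were scanned from 25°C to 95°C at 0.05°C/s.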
# LOC_OS05G07850-cb002 = test system: LOC_OS05G07850-cb002
# Procedure, shortened: as §1
# LOC_OS05G16824-cb004 = test system: LOC_OS05G16824-cb004
# Procedure, shortened: as §1
# LOC_OS05G28520-cb001 = test system: LOC_OS05G28520-cb001
# Procedure, shortened: as §1
# LOC_OS05G30820-cb001 = test system: LOC_OS05G30820-cb001
# Procedure, shortened: as §1
# LOC_OS05G43570-cb004 = test system: LOC_OS05G43570-cb004
# Procedure, shortened: as §1
# LOC_OS06G16330-cb003 = test system: LOC_OS06G16330-cb003
# Chain of LOC_OS06G16330-cb003 (as listed by the source): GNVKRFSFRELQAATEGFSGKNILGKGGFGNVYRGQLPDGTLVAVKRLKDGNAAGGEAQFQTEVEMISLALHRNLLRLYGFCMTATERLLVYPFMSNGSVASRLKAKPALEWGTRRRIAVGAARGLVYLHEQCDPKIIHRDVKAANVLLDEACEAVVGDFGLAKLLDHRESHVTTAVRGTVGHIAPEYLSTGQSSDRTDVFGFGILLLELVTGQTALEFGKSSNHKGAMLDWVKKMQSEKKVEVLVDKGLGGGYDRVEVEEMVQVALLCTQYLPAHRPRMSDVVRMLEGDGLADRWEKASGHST
# Procedure, shortened: as §1
# LOC_OS06G22820-cb001 = test system: T1, LOC_OS06G22820-cb001
# T1 sequence (whole entry): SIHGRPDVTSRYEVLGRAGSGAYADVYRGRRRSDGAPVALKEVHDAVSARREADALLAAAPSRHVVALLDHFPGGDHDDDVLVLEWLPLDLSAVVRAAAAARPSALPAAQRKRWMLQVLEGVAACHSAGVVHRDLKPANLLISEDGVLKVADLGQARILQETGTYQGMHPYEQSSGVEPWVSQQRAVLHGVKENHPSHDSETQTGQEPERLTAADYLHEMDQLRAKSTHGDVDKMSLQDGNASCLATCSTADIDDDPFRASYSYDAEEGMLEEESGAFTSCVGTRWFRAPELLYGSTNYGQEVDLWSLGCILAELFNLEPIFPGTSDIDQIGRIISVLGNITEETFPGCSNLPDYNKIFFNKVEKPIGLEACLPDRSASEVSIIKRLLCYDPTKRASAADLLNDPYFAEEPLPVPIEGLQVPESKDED
# Procedure, shortened: as §1
# LOC_OS07G06570-cb004 = test system: LOC_OS07G06570-cb004
# Procedure, shortened: as §1
# LOC_OS07G07230-cb001 = test system: LOC_OS07G07230-cb001
# Procedure, shortened: as §1
Compound,thermal shift delta Tm (LOC_OS04G57630-cb004),thermal shift delta Tm (LOC_OS05G07850-cb002),thermal shift delta Tm (LOC_OS05G16824-cb004),thermal shift delta Tm (LOC_OS05G28520-cb001),thermal shift delta Tm (LOC_OS05G30820-cb001),thermal shift delta Tm (LOC_OS05G43570-cb004),thermal shift delta Tm (LOC_OS06G16330-cb003),thermal shift delta Tm (LOC_OS06G22820-cb001),thermal shift delta Tm (LOC_OS07G06570-cb004),thermal shift delta Tm (LOC_OS07G07230-cb001)
Cc1ccc(F)c(NC(=O)Nc2ccc(-c3cccc4[nH]nc(N)c34)cc2)c1 [Linifanib (ABT-869)],0.74 °C,4.63 °C,1.86 °C,0.75 °C,0.85 °C,0.9 °C,3.55 °C,0.6 °C,0.72 °C,0.93 °C
O=C(NC(NC(=S)Nc1ccc(F)c([N+](=O)[O-])c1)C(Cl)(Cl)Cl)C(c1ccccc1)c1ccccc1 (stereo not given),1.38 °C,8.68 °C,0.69 °C,1.84 °C,1.61 °C,2.15 °C,0.69 °C,1.79 °C,1.83 °C,0.79 °C
CC(C)(C#N)c1ccc(N2C(=O)OCc3cnc4ccc(-c5cnc6ccccc6c5)cc4c32)cc1,0.16 °C,1.96 °C,-0.65 °C,0.5 °C,0.58 °C,0.71 °C,0.44 °C,0.89 °C,1.76 °C,0.63 °C
CN1CCN(c2ccc(OC(F)(F)F)c(Nc3ncc4c(n3)-c3c(c(C(N)=O)nn3CCO)CC4)c2)CC1,2.32 °C,0.85 °C,-0.84 °C,0.63 °C,0.48 °C,0.54 °C,0.46 °C,0.49 °C,1.36 °C,0.02 °C
COc1ccc(S(=O)(=O)N(C(C)=O)c2ccccc2/C=C/c2cc[n+]([O-])cc2)cc1,0.43 °C,0.92 °C,-6.15 °C,0.67 °C,0.66 °C,0.45 °C,0.41 °C,0.58 °C,1.06 °C,0.31 °C
CN1CCC(COc2cnc(-c3cccc(Cn4nc(-c5cccc(C#N)c5)ccc4=O)c3)nc2)CC1,0.46 °C,0.61 °C,-1.27 °C,0.69 °C,0.42 °C,0.46 °C,0.55 °C,0.49 °C,1.28 °C,0.18 °C
Nc1cccc(S(=O)(=O)N2CCCN(S(=O)(=O)c3ccc4c(c3)OCCO4)CC2)c1,-0.1 °C,0.55 °C,-0.03 °C,0.74 °C,0.46 °C,0.1 °C,-0.91 °C,0.44 °C,1.4 °C,0.56 °C
COc1ccc(-c2ccc3c(N4CCOC[C@@H]4C)nc(N4CCOC[C@@H]4C)nc3n2)cc1CO,-0.09 °C,0.42 °C,-7.62 °C,0.13 °C,0.67 °C,0.21 °C,0.03 °C,0.43 °C,0.38 °C,0.11 °C
COc1ccc(Cl)cc1NC(=O)Nc1cc(C)nc2ccccc12,0.07 °C,0.02 °C,0.17 °C,0.38 °C,0.46 °C,0.5 °C,0.31 °C,0.69 °C,0.61 °C,0.62 °C
C[C@@H]1COCCN1c1cc(=O)n2c(n1)N(Cc1cncc(Cl)c1)[C@H](C(F)(F)F)CC2,0.52 °C,-0.08 °C,-0.52 °C,1.37 °C,0.35 °C,0.36 °C,-0.04 °C,0.75 °C,1.02 °C,-0.12 °C
COc1cc2nccc(Oc3ccc(NC(=O)c4cn(C(C)C)c(=O)n(-c5ccc(F)cc5)c4=O)cc3F)c2cc1OC,0.32 °C,11.1 °C,2.27 °C,0.34 °C,-0.01 °C,0.27 °C,8.48 °C,0.89 °C,1.78 °C,0.22 °C
COc1cc(Nc2ncc(F)c(Nc3ccc4c(n3)NC(=O)C(C)(C)O4)n2)cc(OC)c1OC [R406 (free base)],2.15 °C,13 °C,12.6 °C,0.85 °C,1.44 °C,0.79 °C,14.8 °C,0.44 °C,0.75 °C,-0.18 °C
"CC(C)(O)CNc1ncc(-c2ccnc(Nc3ccncc3)n2)c(CC2CC2)n1 [VPS34 inhibitor 1 (Compound 19, PIK-III analogue)]",0.13 °C,6.5 °C,2.61 °C,0.38 °C,0.25 °C,0.5 °C,3.99 °C,0.4 °C,1.83 °C,0.44 °C
O=C(c1ccc(Nc2nccc(-c3cc4ccccc4s3)n2)cc1)N1CCC(N2CCCC2)CC1 [IKK-16 (IKK Inhibitor VII)],5.63 °C,15.2 °C,7.99 °C,1.89 °C,0.77 °C,-0.31 °C,9.02 °C,0.14 °C,0.72 °C,0.03 °C
O=C(Nc1c[nH]nc1-c1nc2ccc(CN3CCOCC3)cc2[nH]1)NC1CC1,3.7 °C,14.2 °C,14.9 °C,0.46 °C,4.77 °C,1.2 °C,10.7 °C,0.86 °C,0.71 °C,0.15 °C
O=c1cc(N2CCOCC2)oc2c(-c3ccc4c(c3)OCCO4)csc12,0.03 °C,6 °C,1.81 °C,-0.12 °C,0.24 °C,0.13 °C,0.18 °C,0.4 °C,1.45 °C,0.63 °C
Cc1ccc2nc(NCCN)c3ncc(C)n3c2c1,-0.03 °C,0.79 °C,-0.92 °C,0.44 °C,0.61 °C,0.49 °C,0.49 °C,0.81 °C,1.79 °C,0.68 °C
CNS(=O)(=O)C[C@H]1CC[C@H](N(C)c2[nH]cnc3nccc2-3)CC1 [Oclacitinib],0.5 °C,7.33 °C,-0.02 °C,0.31 °C,0.53 °C,0.33 °C,3.72 °C,0.36 °C,1.6 °C,0.51 °C
Nc1ccc(-c2ccc3ncc4ccc(=O)n(-c5cccc(C(F)(F)F)c5)c4c3c2)cn1 [Torin 2],0.09 °C,9.25 °C,2.46 °C,0.76 °C,0.48 °C,0.35 °C,2.11 °C,0.56 °C,1.44 °C,0.3 °C

# From the supplement of paper PMC9694430
